Experimental data from PMC4336329 (PLoS ONE, 2015).
About 14,000 (4.5%) of roughly 310,000 compounds showed an effect of 50% or more. Effects have a minus sign here. The sample as a whole holds a higher share of strong results than the screen did.

Biological target: human ether-à-go-go-related gene (hERG) potassium channel (human, UniProt Q12809)
Experiment: primary screen, population patch clamp on CHO cells stably expressing hERG; higher = less effect of the substance
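Also: peak tail current of the secondary pulse compared with the same well before compound.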

Sequence of human ether-à-go-go-related gene (hERG) potassium channel (Q12809 whole entry, looked up): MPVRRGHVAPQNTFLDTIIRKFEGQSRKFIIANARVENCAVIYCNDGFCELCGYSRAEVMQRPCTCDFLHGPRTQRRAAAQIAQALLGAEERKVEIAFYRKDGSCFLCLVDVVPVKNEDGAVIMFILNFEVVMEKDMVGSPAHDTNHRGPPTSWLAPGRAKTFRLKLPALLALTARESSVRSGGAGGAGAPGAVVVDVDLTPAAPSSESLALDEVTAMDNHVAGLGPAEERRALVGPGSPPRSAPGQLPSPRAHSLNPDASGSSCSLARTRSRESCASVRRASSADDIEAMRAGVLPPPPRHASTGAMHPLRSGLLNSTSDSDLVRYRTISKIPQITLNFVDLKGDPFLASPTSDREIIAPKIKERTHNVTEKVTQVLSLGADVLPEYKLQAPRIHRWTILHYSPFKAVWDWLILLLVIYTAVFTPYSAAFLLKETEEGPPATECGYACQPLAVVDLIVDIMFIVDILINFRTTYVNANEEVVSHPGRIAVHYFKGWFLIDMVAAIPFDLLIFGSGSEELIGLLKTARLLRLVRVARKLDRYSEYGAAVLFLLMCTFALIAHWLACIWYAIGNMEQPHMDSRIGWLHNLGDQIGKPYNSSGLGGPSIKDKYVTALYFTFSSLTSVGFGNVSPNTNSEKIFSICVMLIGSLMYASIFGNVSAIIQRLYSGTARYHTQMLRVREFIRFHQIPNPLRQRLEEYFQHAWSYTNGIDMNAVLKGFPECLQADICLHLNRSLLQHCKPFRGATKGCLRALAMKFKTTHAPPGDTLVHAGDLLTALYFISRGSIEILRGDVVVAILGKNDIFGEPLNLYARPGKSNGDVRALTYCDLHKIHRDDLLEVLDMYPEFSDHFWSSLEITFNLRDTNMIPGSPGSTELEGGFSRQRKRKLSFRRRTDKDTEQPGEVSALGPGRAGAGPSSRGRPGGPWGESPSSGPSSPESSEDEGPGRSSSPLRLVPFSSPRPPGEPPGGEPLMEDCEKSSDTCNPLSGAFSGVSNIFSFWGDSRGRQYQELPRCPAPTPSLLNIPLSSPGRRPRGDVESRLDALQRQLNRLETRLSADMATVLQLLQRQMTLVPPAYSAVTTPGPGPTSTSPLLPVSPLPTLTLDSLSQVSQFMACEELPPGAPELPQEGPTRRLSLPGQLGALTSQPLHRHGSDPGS

SMILES | hERG current change (%, negative = inhibition) at 10uM [%]
O=C(O)CCCC(=O)N1CCN(c2cccc(Cl)c2)CC1 | 2.98
O=c1ccnc(SCCc2ccc([N+](=O)[O-])cc2)[nH]1 | -34
COc1ccc(CNC(=O)C(C)c2ccc([N+](=O)[O-])cc2)cc1 (stereo not shown) | -21.2
O=C(NC1CCCc2ccccc21)c1ccc([N+](=O)[O-])cc1 (stereo not shown) | -53.4
Cc1cc(N)ccc1N=Nc1c(C)n(C)n(-c2ccccc2)c1=O | -5.57
CCCCN(C)CCC(=O)Nc1ccc(OC)cc1OC | 5.11
CC(=O)N1CCN(c2ccc(C(N)=O)cc2[N+](=O)[O-])CC1 | 8.73
C/C(=N\NC(=O)c1ccc(C)cc1)c1c(C)[nH]n(-c2ccccc2)c1=O | 14.2
O=C(CSc1nc(=O)n(CCCN2CCOCC2)c2c1CCCC2)Nc1ccc(F)c(F)c1 | -58
CCOC(=O)N1CCN(CC(O)COc2ccccc2C(C)C)CC1.Cl (stereo not shown) | -8.87
CCN=C1SC(C(N)=O)CC(=O)N1CC (stereo not shown) | 12.9
COc1ccc(C(=O)N/N=C(\C)c2ccc3c(c2)C2C=CCC2C(c2ccccc2)N3)cc1 (stereo not shown) | -1.79
CCCc1c(C(=O)Nc2ccc(F)cc2)cnn1-c1ccccc1 | 12.5
CCc1ccc(C(=O)COC(=O)CNC(=O)c2ccc(Br)o2)cc1 | -64
Cc1nc2ccccc2nc1OCC(=O)Nc1ccccc1 | 14.8
COc1ccc(C(CNC(=O)c2ccc(OC)c(S(=O)(=O)N3CCCC3)c2)N2CCCC2)cc1 (stereo not shown) | 9.12
CN(C(=O)c1ccc(C#N)cc1)c1nnc(-c2cnccn2)s1 | -8.93
CC(=O)N1CCN(C(=O)CCc2nc3sc4c(c3c(=O)[nH]2)CCCC4)CC1 | 5.61
O=C(CCNC(=O)c1ccc([N+](=O)[O-])cc1)NCCc1ccc(Cl)cc1 | -40.4
Cc1ccc(N2C(=O)N(CC(=O)NC(c3ccccc3)c3ccccc3)C(=O)C2C)cc1 (stereo not shown) | -32.6
CN1CCC(=C(c2ccccc2)c2ccc(Br)cc2)CC1.Cl | -68.3

SMILES | hERG current change (%, negative = inhibition) at 10uM [%]
Cc1ccc(C(=O)N/C(=C\c2ccco2)C(=O)NCCCn2ccnc2)cc1 | -64.3
CN(C(=O)COC(=O)c1cn(-c2ccccc2)nc1-c1ccccc1)C1CCS(=O)(=O)C1 (stereo not shown) | -16.6
O=C(C1COc2ccccc2O1)N1CCN(c2nc3ccc([N+](=O)[O-])cc3s2)CC1 (stereo not shown) | -29.8
O=C(c1cccs1)N1CCN(c2cccc(Cl)c2)CC1 | -16.5
CC(=O)OCCN(CCCn1c(-c2ccncc2)nc2ccccc21)c1nc(CN2CCCCC2)cs1 | -58.5
NNC(=O)c1ccc2[nH]c3c(c2c1)CCCC3 | 5.31
O=C(Nc1ccccc1)N1CCN(Cc2ccc3c(c2)OCO3)CC1 | -26.1
CCOC(=O)C1CCN(CC(=O)c2c(C)[nH]c3cc(C)ccc23)CC1 | -60.5
Cc1cc(NC(=O)CCN2CCN(Cc3ccccc3)CC2)ccc1Br.Cl | -28
Nc1nc2nonc2nc1N | 15.3
COc1ccc(Nc2nnc(-c3ccccc3)c3ccccc23)cc1C(=O)N1CCCCC1 | -73
CC(C)=CCN1CCN(Cc2cc(F)ccc2-n2nc(C)cc2C)CC1CCO (stereo not shown) | -25
Cc1ccc(-c2nnc(OCC3CCCO3)c3ccccc23)cc1 (stereo not shown) | -65.2
COc1ccc(S(=O)(=O)NC2CC(C)(C)NC(C)(C)C2)c2ccccc12 | 6.47
CC1CC(C)CN(C(=O)COC(=O)c2cc([N+](=O)[O-])ccc2N2CCOCC2)C1 (stereo not shown) | -54.7
Cc1ccc(S(=O)(=O)Nc2c(C)n(C)n(-c3ccccc3)c2=O)cc1C(=O)OC(C)C(=O)N(C)c1ccccc1 (stereo not shown) | -10.5
N#Cc1c(SCC(=O)Nc2nc3ccc(Br)cc3s2)sc2c(O)cc(=O)[nH]c12 | 9.27
CC1(C)SC(=S)N(/N=C/c2ccc(O)cc2)C1N(O)C(=O)Nc1ccc([N+](=O)[O-])cc1 (stereo not shown) | -10.2
COc1ccc(N(C(=O)c2ccc3c(c2)OCO3)C2C=CS(=O)(=O)C2)c(OC)c1 (stereo not shown) | -22.3
O=C(NC(=O)c1ccccc1)NC1(C(F)(F)F)OCCO1 | 2.65
CCOC(=O)c1ccc(NCc2cccnc2)cc1 | 0.518

SMILES | hERG current change (%, negative = inhibition) at 10uM [%]
CC(Cl)C(=O)NNC(=O)CNS(=O)(=O)c1ccccc1 (stereo not shown) | -0.478
CN(C)c1nc2c(N)ncnc2n1[C@H]1O[C@@H](CO)[C@H](O)[C@@H]1O | 7.28
Cc1ccc2[nH]c3c(Cl)ncnc3c2c1 | 5.18
COc1ccccc1-n1c(=O)c2c3c(sc2n2c(SC(C)C)nnc12)CCC3 | -4.22
CCc1ccc(NC2=NCCCS2)cc1 | -9.94
COC(=O)c1[nH]c2cc(OC)ccc2c1NC(=O)CCN1CCN(c2cccc(C)c2C)CC1 | -16.4
Cn1c(C(=O)N2CCN(C(=O)c3ccco3)CC2)cc2c(=O)n3ccccc3nc21 | -14.5
Cn1c(SCC(=O)NC2CCCCC2)nnc1-c1ccncc1 | 13.2
Cc1ccc(C(=O)Nc2cc(C)c(OCC(=O)N3CCOCC3)c(C)c2)cc1 | -11.3
COc1ccccc1COCC(O)CN1CCCCC1CO.O=C(O)C(=O)O (stereo not shown) | 18.6
CCCCNC(=O)C1(O)c2cc(Br)ccc2NC(=O)N1c1cccc(OC)c1 (stereo not shown) | 7.42
Cn1ccc(NC(=O)c2ccc(Cl)cc2Cl)n1 | 7.79
O=C(CN1CCN(c2ccccc2)CC1)N1N=CCC1c1ccccc1 (stereo not shown) | 5.51
Nc1c(-c2ccccc2)c(CSc2nc3ccccc3[nH]2)nn1-c1cccc(Cl)c1 | -3.15
COc1ccc(-c2csc3ncnc(N4CCN(C(=O)c5ccco5)CC4)c23)cc1 | -75.3
C=CCn1c(C)cc(C(=O)COC(=O)c2ccc3c(c2)NC(=O)CS3)c1C | 4.69
Cc1ccc(C(=O)C[n+]2cccc3ccccc32)cc1.[Br-] | -9.35
O=C(CN1CCN(c2ccccc2F)CC1)NCc1ccc(Cl)cc1 | -19.1
O=C(Cn1c(=O)n(Cc2ccco2)c(=O)c2ccccc21)NCC1CCCO1 (stereo not shown) | 2.5
